# Reference: ChEMBL document CHEMBL4513216, “Probing the Open Global Health Chemical Diversity Library for Multistage-Active Starting Points for Next-Generation Antimalarials” (ACS Infect Dis, 2020)
# The campaign covered roughly 65,000 compounds. About 2,100 (3.2%) showed an effect of 50% or more. The median lay at about -52%. The sample as a whole holds a higher share of strong results than the screen did.
# Tested on: Plasmodium falciparum
# Assay: Screen against P. falciparum Asexual Blood Stage (ABS), at 5uM
# Format: functional, Dd2
# Details: tested at 5 uM
row,SMILES,INHIBITION [%]
1,Cc1ccnn1CC(=O)N(C)Cc1cnn(-c2ccccc2)c1,-96.8
2,Cc1nc2ccccc2nc1CN1CCCCC1Cn1cccn1 (centres undefined),-78.3
3,Cc1ccc(CN2CCOCC3(CCN(Cc4cccs4)C3)C2)o1 (centres undefined),41.9
4,Cc1cnn(CC(C)NCc2ccc(OCC(N)=O)cc2)c1 (centres undefined),-49.9
5,COc1ccc(CN2C[C@H](OCC3CCOCC3)[C@H]3COC[C@H]32)cc1,-12.7
6,CCCn1ccnc1CN1CCCC(O)(CN(C)C)CC1 (centres undefined),-44.8
7,COc1ccc2[nH]nc(CN3CCC(C(C)N4CCCC4)CC3)c2c1 (centres undefined),38.8
8,CS(=O)(=O)NCCN(CCCO)C1CCc2ccccc21 (centres undefined),-55.5
9,CN(C)c1nc(N)nc(CN2CCCC2c2cccs2)n1 (centres undefined),52
10,CC(C)N(C)[C@@H]1CCN(Cc2ccoc2)[C@H]1Cc1ccccc1,13.7
11,O=c1[nH]c(N2CC(O)C2)nc2c1cnn2-c1ccccc1,-202
12,O=C(Nc1cccc(F)c1)C1CCCN1c1nccs1 (centres undefined),-77.8
13,O=C(NCC1(Sc2ccccc2)CC1)c1ccc(=O)[nH]n1,-22.5
14,CCOCC1CCN(C(=O)Nc2ccc3c(c2)CCCN3C)C1 (centres undefined),58.9
15,Cc1ccsc1CN1C[C@@H]2COC[C@]2(CNC(=O)c2ccco2)C1,21.9
16,CCn1ccnc1CN1CCCC1Cn1cc(C)cn1 (centres undefined),65.6
17,CC(C)[C@@H]1CN(CCOc2ccccc2)C[C@H]1NS(=O)(=O)N(C)C,40.3
18,Cc1ccc(C)n1-c1c(C(=O)NCC(C)N(C)C)cnn1C (centres undefined),-93.5
19,COCC(=O)N1CCC(c2nc3ccc(-c4ccncc4)cn3n2)CC1,-48.7
20,COCC(=O)N1C[C@@H](CN2CCCN(C)CC2)[C@@H](CO)C1,-37.6
21,O=C(c1ccco1)N1CCO[C@@H]2CN(CC3CC3)CC[C@@H]2C1,-65.2
22,c1cnn(CCCO[C@@H]2CC[C@H]3[C@H]2OCCN3CC2CC2)c1,-65.8
23,Cc1ccc(N2CCCC(NCc3c(C)noc3C)C2)nn1 (centres undefined),-2.57

row,SMILES,INHIBITION [%]
1,CC(=O)N1CCO[C@@H]2CN(S(=O)(=O)c3ccccc3F)C[C@@H]2C1,-67.6
2,CC(C)NS(=O)(=O)c1ccccc1CNCc1cccc(O)c1,26
3,O=C(NCCNC1CCCC1)c1cccs1,-54.1
4,Fc1ccc(CN2C[C@@H]3OCCN(CC4CCCO4)[C@@H]3C2)cc1 (some centres undefined),-2.84
5,Fc1ccc(CN2CCOCC3(CCN(Cc4nccs4)C3)C2)cc1 (centres undefined),0.38
6,O=C(c1cc(-n2cccn2)ccc1Cl)N1CCCC(N2CCCC2)C1 (centres undefined),65.8
7,Cc1cc(C[C@@H]2COC[C@H]2NCc2ccc(Cl)c(Cl)c2)on1,-65.7
8,O=C1NCc2ccccc2CC12CCCN(Cc1ccsc1)C2 (centres undefined),64.3
9,COCC1CC2(CCN(Cc3nccs3)CC2)CN1Cc1ccccn1 (centres undefined),1.23
10,CCCc1cncnc1N1CCC2(CCC(=O)N(CCCO)C2)CC1,-6.89
11,Cn1nc(COCC2CC2)c2c1CCN(Cc1cccs1)C2,-41.4
12,CCc1ncc(CN2C[C@@H]3C[C@@H](O)CN3C[C@@H]2Cc2ccccc2)cn1,-55
13,Cc1nc(COc2ccc(OC3CCCCNC3=O)cc2)oc1C (centres undefined),-151
14,CSc1ccc(-c2noc(CN(CC(C)C)CC(C)C)n2)cc1,-63.5
15,CC1CCCN(Cc2c(C3CC3)n(CC(=O)N(C)C)c3ncccc23)C1 (centres undefined),-59.9
16,O=c1occ(CN2CCCCCC2)c(O)c1CN1CCCCCC1,55.5
17,COc1ccc(-c2cn(CCn3c(C)cc(C)nc3=O)nn2)cn1,-102
18,c1cncc(CN2CC[C@@H]3[C@@H]2CCN3Cc2ccc3c(c2)OCO3)c1,59.5
19,Cc1nc(C2CCCN2CCCn2c(=O)oc3ccccc32)no1 (centres undefined),-44.1
20,O=C(c1cscn1)N1CCC2(CCCN(CCOc3ccccc3)C2)C1 (centres undefined),53.5
21,COC(=O)c1ccc(S(=O)(=O)NCc2cccnc2N(C)C)cc1,-8.55
22,O=C(NCCn1cccn1)c1ccn(-c2cccc(F)c2)n1,-67.5
23,Cn1nc(COc2cccnc2)c2c1CCN(c1cnccn1)C2,-72.3

row,SMILES,INHIBITION [%]
1,CC(C)[C@@H]1CN(Cc2ccsc2)C[C@H]1NS(=O)(=O)N(C)C,66.3
2,CC(C)c1noc(CCCC(=O)N2CCN(S(C)(=O)=O)CC2)n1,-41.7
3,CCc1noc(C2CCCCN2C(=O)c2cccs2)n1 (centres undefined),-105
4,COc1c(C)cnc(CN2CCC(N(C)C(=O)C(C)OC)CC2)c1C (centres undefined),-7.99
5,COc1ccccc1NCc1cscn1,-46.4
6,O=C(NCCc1cccs1)[C@H]1CO[C@H]2CCN(C3CCC3)C[C@H]2C1,-9.07
7,Cc1ccc(CN(Cc2nc3c(cnn3C)c(=O)[nH]2)C(C)C)s1,-67.1
8,CC(C)(CNC(=O)COc1cccc(F)c1)C(N)=O,60.6
9,Cc1nc(SC2CCN(c3sccc3C#N)C2=O)oc1C (centres undefined),-137
10,Cc1nc[nH]c1CN1CCCN(c2nc3ccccc3s2)CC1,54.8
11,COc1ncccc1CN1C[C@H]2C[C@@H](C(=O)NCC3CC3)N(C)[C@H]2C1,51.2
12,CNc1cncc(C2CCN(C(=O)c3coc(C)n3)CC2)n1,-43
13,CN(C)CC1CN(Cc2nc(-c3cccnc3)no2)CCO1 (centres undefined),-51.1
14,CCN1CCCC(CNC(=O)CCc2ccc(OC)c(F)c2)C1 (centres undefined),-71.6
15,CSc1ccc(C(=O)N2CCOCC2c2c(C)n[nH]c2C)o1 (centres undefined),-159
16,CN(C)C(CNS(=O)(=O)c1cc(F)ccc1F)c1cccn1C (centres undefined),54.6
17,CC(C1CCN(Cc2ccccc2OC(F)F)CC1)N1CCOCC1 (centres undefined),9.39
18,COc1c(CNC2CCc3cc(F)ccc32)c(C)nn1C (centres undefined),28.1
19,Cc1csc(CN2CC[C@H]3O[C@H](C(=O)Nc4cccnc4)CC[C@H]32)n1,-18.1
20,CNC(=O)COc1ccccc1CNC1CCc2ncnn2C1 (centres undefined),-40.5
21,COCCN1CC[C@H](OC)[C@@H]1Cc1ccccc1,62.8
22,CC(=O)N1[C@H](CN(C)C)C[C@@H]2CN(C(=O)c3ccsc3)CC[C@@H]21,-108
23,O=C1Nc2ccccc2CN(CC=Cc2ccccc2)C12CCNC2 (centres undefined),60.2
